# Reference: PubChem BioAssay
# Activity calls are given as the source filed them. No rule for the calls is given here.
# Biological target: Pantothenate synthetase (Mycobacterium tuberculosis (strain ATCC 25618 / H37Rv)) (UniProt P9WIL5)
# Test: Recombinant Mtb pantothenate synthetase (PanC) inhibitors, coupled enzyme, confirmatory (AID 375);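 also: 0% = full reaction with vehicle and 100% = no enzyme background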
# Details: coupled enzyme assay; at 10 µM, stronger effect = higher value
# Pantothenate synthetase (Mycobacterium tuberculosis (strain ATCC 25618 / H37Rv)), sequence (P9WIL5 whole entry, looked up): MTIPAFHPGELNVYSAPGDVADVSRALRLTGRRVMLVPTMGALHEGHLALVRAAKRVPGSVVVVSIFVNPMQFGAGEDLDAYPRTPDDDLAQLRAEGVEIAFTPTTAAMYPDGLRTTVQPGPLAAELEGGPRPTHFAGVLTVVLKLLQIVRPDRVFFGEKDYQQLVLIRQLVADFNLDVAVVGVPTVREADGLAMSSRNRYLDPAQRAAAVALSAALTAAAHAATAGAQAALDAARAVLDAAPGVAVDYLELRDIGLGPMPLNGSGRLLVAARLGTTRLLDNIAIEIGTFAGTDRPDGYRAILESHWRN
row,SMILES,inhibition
1,CS(=O)(=O)N1CCCC(C(=O)NCCCN2CCC(Cc3ccccc3)CC2)C1 (stereo not given),0% (inactive)
2,O=C1CC(Cc2ccccc2)C(=O)N1CCCn1ccnc1 (stereo not given),0% (inactive)
3,Cc1ccc2cc(CN(CC3CCCO3)S(=O)(=O)c3ccc4c(c3)OCCO4)c(=O)[nH]c2c1C (stereo not given),2% (inactive)
4,CCOC(=O)c1c(N)sn(-c2ccccc2)c1=S,5% (inactive)
5,CCC(C)OC(=O)n1ccc(C(=O)Nc2nccs2)n1 (stereo not given),0% (inactive)
6,C=CCn1c(CC#N)nnc1N1CCOCC1,0% (inactive)
7,CCn1ncc(C2=NOC(C(=O)NCc3ccccc3)C2)c1C (stereo not given),6% (inactive)
8,COC(=O)C1=C(C)NC(C)=C(C(=O)OC)C1c1cc2cc(C)ccc2[nH]c1=O,3% (inactive)
9,CCNc1nc(OC)nc(Oc2ccc(=O)n(-c3ccccc3)n2)n1,4% (inactive)
10,COc1ccccc1C(=O)NC(C)C(c1cccs1)N1CCN(C)CC1 (stereo not given),3% (inactive)
11,CC(C)c1ccc(C(O)c2cnc(C(C)C)n2C)cc1 (stereo not given),1% (inactive)
12,CCOC(=O)CNC(=O)c1c(C)nn(-c2ccccc2)c1Cl,0% (inactive)
13,CCOC(=O)Cc1nnc(NC(=O)c2ccccc2OCC)s1,0% (inactive)
14,COc1ccc(OC)c(-c2nc3c(C)n[nH]c(=O)c3[nH]2)c1,0% (inactive)
15,O=C(OC1CCc2ccccc2C1=O)c1ccccc1O (stereo not given),0% (inactive)
16,C/C=C/c1ccc(OCCn2cncn2)c(OC)c1,0% (inactive)
17,CSc1c(C#N)c(N)c(C#N)c2c1COC(C)(C)C2,0% (inactive)
18,O=C(Cn1cnc2sc(-c3ccccc3)cc2c1=O)N1CCOCC1,9% (inactive)
19,Cc1occc1-c1nnc(SCC(=O)c2ccc(F)cc2)n1Cc1ccco1,3% (inactive)
20,CCOC(=O)C1=C(c2ccccc2)N2CCN=C2S1,3% (inactive)

row,SMILES,inhibition
1,O=C(Nc1ccc2nc(-c3cccs3)[nH]c2c1)c1ccco1,0% (inactive)
2,CCOC(=O)c1c(-c2ccc(C)o2)csc1NC(=O)COC(=O)c1cccs1,5% (inactive)
3,C=CCn1c(SCC(=O)NCCCC)nc2scc(-c3ccco3)c2c1=O,0% (inactive)
4,CC(C)C1N=C2c3ccccc3N=C(SCC(=O)NCCc3ccc(S(N)(=O)=O)cc3)N2C1=O (stereo not given),0% (inactive)
5,O=C(C1CC2CCC1C2)N1CCN(Cc2ccc3c(c2)OCO3)CC1 (stereo not given),8% (inactive)
6,O=C(CSc1ncn[nH]1)NC1CC2CCC1C2 (stereo not given),0% (inactive)
7,O=C(OCc1nnc(-c2ccccc2)o1)c1ccc(S(=O)(=O)NCc2ccco2)cc1,0% (inactive)
8,CCn1c(CSc2ncccn2)nnc1SCC(=O)N1c2ccccc2CC1C (stereo not given),6% (inactive)
9,Cc1ccc(S(=O)(=O)Cc2ccc(C(=O)N3CCN(Cc4ccccc4)CC3)o2)cc1,3% (inactive)
10,O=C(Cn1nnc(-c2cc(Cl)ccc2-n2cnnn2)n1)N1CCCc2ccccc21,0% (inactive)
11,COC(=O)Cc1[nH]nc2c1C(C1C=CCCC1)C(C#N)=C(N)O2 (stereo not given),3% (inactive)
12,Cc1ccc(-c2cc3nc4c(c(=O)n3[nH]2)CCCC4)cc1,6% (inactive)
13,C=CCSc1nc2sc(C)c(C)c2c(=O)[nH]1,10% (inactive)
14,COC(=O)c1cc(NC(=O)C2COc3ccccc3O2)cc(C(=O)OC)c1 (stereo not given),0% (inactive)
15,Oc1ccccc1-c1nnc(COc2ccc(Cl)cc2Cl)o1,1% (inactive)
16,Cc1cc(NC(=O)CCOc2ccccc2)no1,0% (inactive)
17,CCCC(=O)N1CC(=O)Nc2ccc(C)cc2C1c1ccc(F)cc1 (stereo not given),0% (inactive)
18,CC(=O)c1ccc(-n2nnnc2SCC(=O)N2CCc3ccccc3C2)cc1,0% (inactive)
19,C(/CCc1ccccc1)=N\n1cnnc1,8% (inactive)
20,COc1ccc(CNC(=O)c2nnn(Cc3ccc(OC)cc3)c2N)cc1,0% (inactive)
